Measurements reported in the supplement of paper PMC6555819.

system: PPARg:RXRa (NR concentration 180 nM, RXRa partner concentration 90 nM); test: PBM binding z-score (relative to random genomic background probes); higher = stronger binding; sequences stand for … in GC…GCGATTGACAGCGTAGAATGAAGG
Procedure, shortened: (§1)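 For binding z-scores, the reference was random background probes on custom Agilent 4×180K protein-binding microarrays. These arrays were incubated 1 h with ligand-free nuclear receptor dimers in PBS pH 7.4, 2% milk, 0.02% Triton X-100, 1 mM DTT, 0.2 mg/mL BSA and 0.4 mg/ml salmon testes DNA. Fluorescence was scanned after antibody detection of each partner (one per run) and regression-normalized.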

| Sequence | PBM binding z-score |
| --- | --- |
| CGAACTAGGTCACCAGGACAGTAAAGAGGTTGGA | 9.15 |
| ATATGTAGGATATCGGGTCATTCAGTTTGCGCAT | 2.36 |
| ATACGTAGGTTACATCCGGGTCATTCAGGCTATG | 1.57 |
| ATATGGAGGTTAGGGTCATTCAGAAAGTAGGGAA | 5.01 |
| ATATGTAGGTTAGGGTCATTCACAAAGTAGGGAA | 7.65 |
| TAGCCTAGGTCATTCAGGGGGCAGTATAGAAAGC | 3.97 |
| CGAGCTAGGTCACCAGGACAGTGAAGAGGTTGGA | 3.74 |
| CGAACTAGGCCAAAGGACAGTGAAAGGCGACGTA | 6.79 |
| CGAACTAGGTCACCACGACAGTGAAGAGGTTGGA | 8.44 |
| CGTCCAAGGTCAATGCAAGGTCAGTGAAAGCATT | 4.73 |
| CGAACCAGGTCACCAGGACAGTGAAGAGGTTGGA | 6.6 |
| CCTAGTTGGTCAAGGTAACACACGCTATAGGTAC | 1.08 |
| ATATGTAGGTTACATCCGAGTCATTCAGGCTATG | 5.14 |
| ATATGAAGGTTATCGGGTCATTCAGTTTGCGCAT | 4.21 |
| ATATGTAGGTTACATCGGGGTCATTCAGGCTATG | 7.19 |
| CTCGAAAGGTCGGTTGAGGTGAGTAAACGGATAA | 0.202 |
| CGAACTAGGTAAAAGGACAGTGAAAGGCGACGTA | 5.26 |
| CGTCAAAGTTCAACTAAGTTAACGTAAAGCACGC | 5.09 |
| ATATGTGGGTTAGGGTCATTCAGAAAGTAGGGAA | 7.6 |
| CCGACGGGGGCAAGGTTACCATAACGCACAGCCA | 2.74 |

| Sequence | PBM binding z-score |
| --- | --- |
| CTCGAAAGGTCGTCCTCAGGTGAGTATACCAAAC | 2.08 |
| ATTTGTAGGTTATCGGGTCATTCAGTTTGCGCAT | 6.03 |
| TCTGCTAGGTCAGGTGGTCAGCTAACGAGCTGCC | 1.01 |
| CGAACTTGGTCACCAGGACAGTGAAGAGGTTGGA | 0.758 |
| CGAACTAGGTGACCAGGACAGTGAAGAGGTTGGA | 3.98 |
| CCTACTGGGCCAAGGTCATTGCTCAGTCAAAGCA | 3.88 |
| CGTCCAAGGTAAGAGAGGTCAGTGAATGCCGAGT | 0.401 |
| CGAACTAGGTCACCAGGACAGAGAAGAGGTTGGA | 8.52 |
| CCTACTGGGCCAAAGGTCAGTGATTCCAATGCTC | 11.7 |
| TGAATGAGGTCAAAGATCAGGGAACGTGGCGTCG | 9.41 |
| CCTTACGGGTCACTCCATGTTATAGCATCGGAGT | 3.24 |
| CGAACTAGGTCACCAGGACAGTGGAGAGGTTGGA | 8.7 |
| CGAATTAGGTCACCAGGACAGTGAAGAGGTTGGA | 8.25 |
| GATACAGGGTGAAGGCCAGAGTACGCGTATTGAT | 1.41 |
| CGAACTAGGTCATCAGGACAGTGAAGAGGTTGGA | 7.71 |
| AGTCAGAGTTCATCTAGGTAACGTAAGATATGCT | 4.23 |
| CCTACTGGGCCATTCAGAGGTCATTGATCATATG | 2.59 |
| CCTTACGGGTCAAGGTAATAGCACGGGTGGTACG | 4.75 |
| CCTTACGGGTCAAGGTTATCGCACGGGTGGTACG | 4.85 |

system: PPARg:RXRa 270nM:90nM, anti-RXR (NR concentration 270 nM, RXRa partner concentration 90 nM); test: as above
Procedure, shortened: as §1

| Sequence | PBM binding z-score |
| --- | --- |
| CGAACTAGGTCACCAGGACAGTAAAGAGGTTGGA | 7.03 |
| ATATGTAGGATATCGGGTCATTCAGTTTGCGCAT | 2.9 |
| ATACGTAGGTTACATCCGGGTCATTCAGGCTATG | 1.54 |
| ATATGGAGGTTAGGGTCATTCAGAAAGTAGGGAA | 4.47 |
| ATATGTAGGTTAGGGTCATTCACAAAGTAGGGAA | 6.7 |
| TAGCCTAGGTCATTCAGGGGGCAGTATAGAAAGC | 4.6 |
| CGAGCTAGGTCACCAGGACAGTGAAGAGGTTGGA | 3.66 |
| CGAACTAGGCCAAAGGACAGTGAAAGGCGACGTA | 6.81 |
| CGAACTAGGTCACCACGACAGTGAAGAGGTTGGA | 7.14 |
| CGTCCAAGGTCAATGCAAGGTCAGTGAAAGCATT | 5.14 |
| CGAACCAGGTCACCAGGACAGTGAAGAGGTTGGA | 5.66 |
| CCTAGTTGGTCAAGGTAACACACGCTATAGGTAC | 1.32 |
| ATATGTAGGTTACATCCGAGTCATTCAGGCTATG | 4.01 |
| ATATGAAGGTTATCGGGTCATTCAGTTTGCGCAT | 4.21 |
| ATATGTAGGTTACATCGGGGTCATTCAGGCTATG | 6.35 |
| CTCGAAAGGTCGGTTGAGGTGAGTAAACGGATAA | 1.25 |
| CGAACTAGGTAAAAGGACAGTGAAAGGCGACGTA | 6.57 |
| CGTCAAAGTTCAACTAAGTTAACGTAAAGCACGC | 5.05 |
| ATATGTGGGTTAGGGTCATTCAGAAAGTAGGGAA | 6.42 |
| CCGACGGGGGCAAGGTTACCATAACGCACAGCCA | 3.36 |

| Sequence | PBM binding z-score |
| --- | --- |
| CTCGAAAGGTCGTCCTCAGGTGAGTATACCAAAC | 3.47 |
| ATTTGTAGGTTATCGGGTCATTCAGTTTGCGCAT | 5.66 |
| TCTGCTAGGTCAGGTGGTCAGCTAACGAGCTGCC | 2.36 |
| CGAACTTGGTCACCAGGACAGTGAAGAGGTTGGA | 0.47 |
| CGAACTAGGTGACCAGGACAGTGAAGAGGTTGGA | 3.34 |
| CCTACTGGGCCAAGGTCATTGCTCAGTCAAAGCA | 4.33 |
| CGTCCAAGGTAAGAGAGGTCAGTGAATGCCGAGT | 1.2 |
| CGAACTAGGTCACCAGGACAGAGAAGAGGTTGGA | 7.02 |
| CCTACTGGGCCAAAGGTCAGTGATTCCAATGCTC | 10.2 |
| TGAATGAGGTCAAAGATCAGGGAACGTGGCGTCG | 8.31 |
| CCTTACGGGTCACTCCATGTTATAGCATCGGAGT | 3.49 |
| CGAACTAGGTCACCAGGACAGTGGAGAGGTTGGA | 7.06 |
| CGAATTAGGTCACCAGGACAGTGAAGAGGTTGGA | 6.75 |
| GATACAGGGTGAAGGCCAGAGTACGCGTATTGAT | 1.72 |
| CGAACTAGGTCATCAGGACAGTGAAGAGGTTGGA | 6.43 |
| AGTCAGAGTTCATCTAGGTAACGTAAGATATGCT | 4.21 |
| CCTACTGGGCCATTCAGAGGTCATTGATCATATG | 3.24 |
| CCTTACGGGTCAAGGTAATAGCACGGGTGGTACG | 4.34 |
| CCTTACGGGTCAAGGTTATCGCACGGGTGGTACG | 5.31 |
